Compound activity (PubChem)
Only some compounds are listed: those with a hit (about 27% of all), similar ones and a draw of the others.
sEH activator – increases human soluble epoxide hydrolase activity. P34913. purified human sEH enzymatic activity, activator screen. activation, % at 2 µM. 0.04% of 91,000 active. AID 717; in the data active means activation above about 37%
Target sequence (P34913 whole entry, looked up): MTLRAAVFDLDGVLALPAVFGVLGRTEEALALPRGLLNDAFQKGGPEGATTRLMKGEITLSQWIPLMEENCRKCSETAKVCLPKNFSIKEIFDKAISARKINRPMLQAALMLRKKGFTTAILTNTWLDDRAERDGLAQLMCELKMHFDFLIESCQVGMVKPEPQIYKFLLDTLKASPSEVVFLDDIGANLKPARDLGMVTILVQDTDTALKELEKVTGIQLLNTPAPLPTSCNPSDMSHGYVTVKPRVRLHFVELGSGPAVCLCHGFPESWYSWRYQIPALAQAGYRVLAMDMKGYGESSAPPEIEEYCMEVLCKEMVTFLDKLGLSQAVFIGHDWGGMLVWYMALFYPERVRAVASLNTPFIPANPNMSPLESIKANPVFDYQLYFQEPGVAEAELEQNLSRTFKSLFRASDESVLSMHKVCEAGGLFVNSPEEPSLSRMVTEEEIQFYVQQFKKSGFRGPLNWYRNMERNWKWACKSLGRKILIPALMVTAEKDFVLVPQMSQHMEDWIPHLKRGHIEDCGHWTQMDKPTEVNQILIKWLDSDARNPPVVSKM
CYP2C19 act – cytochrome P450 2C19 (human) activation | activation factor at 5 µM | recombinant CYP2C19, luciferin-H EGE luminescence; hits give high values; 0 = fully inhibited enzyme, 1 = untreated enzyme | AID 1025 | P33261 | 96,000 tested, under 10 active;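 active means activation factor of at least 2 at 5 µM in the primary screen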
sEH inhibitor – inhibitors of human soluble epoxide hydrolase; P34913; recombinant human sEH enzymatic activity assay; inhibition, % at 2 µM; 0.34% of 91,000 active; in the data active means inhibition above about 80%
CYP2C9 activ – activators of human CYP2C9. P11712. recombinant CYP2C9, luciferin-H conversion, luminescence; hits give high values; factor 1 = untreated enzyme, 0 = blocked. activation factor at 5 µM. 1.4% of 96,000 active;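 active means activation factor of 2 or more for CYP2C9 at a 5 µM dose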
CYP2C9 inhib – inhibitors of human CYP2C9; P11712; inhibition, % at 5 µM; CYP2C9 Supersomes, luciferin-H conversion, luminescence; AID 777; 20% of 96,000 active;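 active means blocking of liver enzyme CYP2C9 beyond about 50% at 5 µM, limit read from the data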
CYP2C19 inh – blocks human cytochrome P450 2C19; P33261; CYP2C19 Supersomes, luciferin-H EGE luminescence, 30 min; inhibition, % at 5 µM; 21% of 96,000 active; AID 778;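 active means CYP2C19 inhibition above a set limit at 5 µM in the primary screen, cut at about 50% in these data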
Each line names hits and unclear results; the compound was inactive in the other large screens.

CCOC(=O)c1cc2c(=O)n3ccccc3nc2n(Cc2ccccc2Cl)c1=N	CYP2C9 inhib 57 (no result: sEH activator, sEH inhibitor)
CCN(CCCNC(=O)CCCCn1c(=O)[nH]c2ccccc2c1=O)c1ccccc1	sEH inhibitor 80.5, CYP2C9 inhib 67.8, CYP2C19 inh 62.2
CN(Cc1ccccc1)S(=O)(=O)c1cccs1	CYP2C19 inh 97.9
Cc1ccc(C(=O)N2CC3(C(C)C)CN(C(=O)c4ccc(C)cc4)CC(C(C)C)(C2)C3=O)cc1	none
Cc1cccc(OCCC(=O)Nc2ccc(S(=O)(=O)N3CCCC3)cc2)c1	CYP2C9 inhib 66.9
CCc1nnc(NC(=O)c2nc3nc(C)cc(C)n3n2)s1	none
CCOC(=O)CSc1nc(C2CC2)nc2ccccc12	none
CCOC(=O)N1N=C(c2ccc(C)cc2)CC1(O)C(F)(F)F (stereo not given)	CYP2C19 inh 59 (no result: sEH activator, sEH inhibitor)
S=C1NC(c2ccccc2)=NCN1c1ccccc1	CYP2C9 inhib 65, CYP2C19 inh 95
Cc1ccc(/C=C/C(=O)c2cc(Br)ccc2OC(=O)c2ccco2)cc1	CYP2C9 inhib 75.6, CYP2C19 inh 83.2
c1ccc(CN(Cc2cccs2)C(c2cccs2)c2nnnn2C2CCCC2)cc1 (stereo not given)	none
COc1ccc(C2NC(=O)C(C)S2)cc1 (stereo not given)	none
CCOC(=O)c1cnc(-n2nc(C)cc2C)nc1NCc1ccc2c(c1)OCO2	CYP2C9 inhib 62
O=C(CN1CCN(S(=O)(=O)c2cc(Cl)ccc2Cl)CC1)Nc1ccc2c(c1)OCCO2	CYP2C9 activ 2.2, CYP2C19 inh 54 (no result: sEH activator, sEH inhibitor)
Cc1nn(Cc2cccc(C(=O)N3N=C(C(F)F)CC3(O)C(F)F)c2)c(C)c1[N+](=O)[O-] (stereo not given)	CYP2C9 inhib 85, CYP2C19 inh 78
O=C(C1CC(=O)N(c2ccccc2)C1)N1CCN(C2=NS(=O)(=O)c3ccccc32)CC1 (stereo not given)	none
CC1CN(CC(=O)N2CCc3[nH]c4ccccc4c3C2)CC(C)O1 (stereo not given)	none
CCN(CC)c1ccc(NC(=O)c2cnc3ccccn3c2=O)c(C)c1	none (no result: sEH activator, sEH inhibitor)
O=C(Cn1nc(-c2ccccc2)c2ccccc2c1=O)NCCN1CCOCC1	none (no result: sEH activator, sEH inhibitor)
N#C/C(=N\Nc1ccccc1Cl)C(=O)c1ccccc1	none
CCCCSCCCNC(=O)CS(=O)Cc1nc(-c2cccc(C)c2)oc1C (stereo not given)	CYP2C9 inhib 78.2, CYP2C19 inh 84.7
CC(C)COC(=O)Nc1nnc(SCc2ccccc2F)s1	none
CCOC(=O)C(C)Sc1nnc(-c2c[nH]c3ccccc23)n1C (stereo not given)	none
O=C(Cn1nnc(-c2ccccc2F)n1)NCCc1ccccc1	CYP2C19 inh 70
C=CCNc1nc(N)c(C(=O)c2ccc3c(c2)OCO3)s1	CYP2C19 inh 89.7
CCn1cc(SCC(=O)Nc2cc(C)on2)c2ccccc21	CYP2C19 inh 55.1
O=C(NCC1COc2ccccc2O1)c1cc2ccccc2o1 (stereo not given)	none (no result: CYP2C19 act, CYP2C9 activ, CYP2C9 inhib, CYP2C19 inh)
Cc1nc2ccccc2c2oc(C(=O)N3CCN(C(=O)c4ccco4)CC3)cc12	none (no result: sEH activator, sEH inhibitor)
Cc1cc(NC(=O)c2ccccc2)ncc1NC(=O)c1ccco1	CYP2C9 inhib 56.3, CYP2C19 inh 94.6 (no result: sEH activator, sEH inhibitor)
CCCCCCS(=O)Cc1ccccc1 (stereo not given)	CYP2C19 inh 90.7 (no result: sEH activator, sEH inhibitor)
Cn1c(NCc2ccco2)nc2c1c(=O)n(Cc1ccc(Br)cc1)c(=O)n2C	none
Cc1ccccc1OCC(=O)N(Cc1ccc(N(C)C)cc1)C1CCS(=O)(=O)C1 (stereo not given)	none
Cc1ccc(C)c(N=Nc2nc3ccccc3n2C)c1	CYP2C19 inh 66
CC(=O)NC(CCS(C)(=O)=O)C(=O)Nc1ccc(F)cc1Cl (stereo not given)	none
O=C(NCC(c1cccnc1)N1CCN(c2ccccc2F)CC1)C1CCCCC1 (stereo not given)	CYP2C19 inh 78.9
C/C(=N\NC(=O)C1CC1c1ccccc1)c1cccs1 (stereo not given)	CYP2C9 inhib 51, CYP2C19 inh 88
CCOC(=O)N1CCC(NC(=O)c2cc3sccc3n2CC)CC1	none
CCCCOc1ccc(C(=O)NC)cc1	none
CCn1c(C(=O)N2CCC(C(=O)N3CCN(c4ccccn4)CC3)CC2)cc2sccc21	CYP2C19 inh 65.2
Cc1cc(NCc2ccccc2)nc2ccccc12	none (no result: CYP2C19 act, CYP2C9 activ, CYP2C9 inhib, CYP2C19 inh)
Cc1ccc(N2C(=O)c3ccc(C(=O)N4CCN(c5cccc(C)c5C)CC4)cc3C2=O)cc1	none (no result: CYP2C19 act, CYP2C9 activ, CYP2C9 inhib, CYP2C19 inh)
CCN1CCN(CCC(=O)Nc2ccc3c(c2)OCO3)CC1	none (no result: CYP2C19 act, CYP2C9 activ, CYP2C9 inhib, CYP2C19 inh)
Cc1c(Cl)cccc1NC(=O)CSc1ncnc2c1cnn2CCc1ccccc1	CYP2C9 inhib 89, CYP2C19 inh 63
Cc1cccn2c(=O)c3cc(C(=O)NCCCN4CCCC4=O)n(C)c3nc12	CYP2C19 inh 51
O=C1c2ccccc2C(=O)N1Cc1nc2ccccc2c(=O)n1Cc1ccco1	none (no result: sEH activator, sEH inhibitor)
COc1ccc(-c2cc3nc4n(c(=O)c3s2)CCC4)cc1	CYP2C9 inhib 51.1, CYP2C19 inh 70.1
CCOC(=O)C1=C(C)Nc2ccccc2N=C1NC(=O)c1cccc(S(=O)(=O)NCc2ccccc2)c1	none
COC(=O)C1=CNC=C(C(=O)OC)C1c1ccc(C(=O)OC)cc1	CYP2C9 inhib 95.2, CYP2C19 inh 98.8 (no result: sEH activator, sEH inhibitor)
Cc1ccc(-n2nc(C(=O)N3CCOCC3)cc2-c2ccc(Cl)cc2)cc1	CYP2C9 inhib 71
CC1(C)C(c2ccc(Cl)cc2)=[N+]([O-])C2(CCCC/C2=N\O)N1O (stereo not given)	none
Cc1ccn2c(C(=O)c3ccc(Cl)cc3)cnc2c1	CYP2C9 inhib 75.0, CYP2C19 inh 79.4
Cc1cc(C)nc(NS(=O)(=O)c2ccc(NC(=S)NC(=O)C(C)C)cc2)n1	none (no result: CYP2C19 act, CYP2C9 activ, CYP2C9 inhib, CYP2C19 inh)
CC(C)(C)N1CC(c2nc3ccccc3n2Cc2ccc(Cl)cc2)CC1=O (stereo not given)	CYP2C9 inhib 93, CYP2C19 inh 72
O=C(NCc1ccc(F)cc1)c1ccc(CS(=O)(=O)Cc2ccccc2F)o1	none
O/N=C/c1cc(Cl)ccc1OCc1ccccc1Cl	CYP2C9 inhib 60.8
O=C(C1CCC(N2C(=O)C3CC=CCC3C2=O)CC1)N1CCCCC1 (stereo not given)	none
COc1ccccc1NC(=O)CCN1CCN(Cc2ccccc2)CC1	CYP2C9 inhib 56.9
COCCNC(=O)Cc1ccc(Br)cc1	CYP2C19 inh 55.5 (no result: sEH activator, sEH inhibitor)
Cc1ccc(-n2c(CSc3nc(C)cc(C)n3)nnc2SCC(=O)NCc2ccco2)cc1	none
COc1cc(C=O)ccc1OCCOCCOc1ccc(Cl)cc1	none
S=C(Nc1ccc(N2CCOCC2)cc1)Nc1ccc2nc(-c3ccco3)c(-c3ccco3)nc2c1	none
Cc1ccc(C)n1C1CCS(=O)(=O)C1 (stereo not given)	none
CC(C)C(NS(=O)(=O)c1cccs1)C(=O)N(C)Cc1ccccc1 (stereo not given)	CYP2C9 inhib 95.5, CYP2C19 inh 96.4
Cc1cc(C)c(NN=c2c(=O)c3ccccc3c2=O)c(C)c1	none
Cc1nn(-c2ccccc2)c2nc(N)c(C#N)c(-c3ccc(F)cc3)c12	CYP2C9 inhib 84
CC1(C)C(C#N)=C(N)OC2=C1C(=O)CCC2	CYP2C19 inh 68 (no result: sEH activator, sEH inhibitor)
